This is an account of results in ChEMBL document CHEMBL1961873, “Compounds: GSK PKIS; Assays: Nanosyn kinase panel” (2012).

For test [1], the target named is Tyrosine-protein kinase Fyn (Homo sapiens) (UniProt P06241). As to conditions: at 1 µM.
For test [2], the target named is Tyrosine-protein kinase HCK (Homo sapiens) (UniProt P08631). As to conditions: at 0.1 µM.
Test [3] has the same target. As to conditions: at 1 µM.
The target in test [4] is Insulin-like growth factor 1 receptor (Homo sapiens) (UniProt P08069). The following applies: at 0.1 µM.
Insulin-like growth factor 1 receptor (Homo sapiens), sequence (P08069 31-736 limits assumed): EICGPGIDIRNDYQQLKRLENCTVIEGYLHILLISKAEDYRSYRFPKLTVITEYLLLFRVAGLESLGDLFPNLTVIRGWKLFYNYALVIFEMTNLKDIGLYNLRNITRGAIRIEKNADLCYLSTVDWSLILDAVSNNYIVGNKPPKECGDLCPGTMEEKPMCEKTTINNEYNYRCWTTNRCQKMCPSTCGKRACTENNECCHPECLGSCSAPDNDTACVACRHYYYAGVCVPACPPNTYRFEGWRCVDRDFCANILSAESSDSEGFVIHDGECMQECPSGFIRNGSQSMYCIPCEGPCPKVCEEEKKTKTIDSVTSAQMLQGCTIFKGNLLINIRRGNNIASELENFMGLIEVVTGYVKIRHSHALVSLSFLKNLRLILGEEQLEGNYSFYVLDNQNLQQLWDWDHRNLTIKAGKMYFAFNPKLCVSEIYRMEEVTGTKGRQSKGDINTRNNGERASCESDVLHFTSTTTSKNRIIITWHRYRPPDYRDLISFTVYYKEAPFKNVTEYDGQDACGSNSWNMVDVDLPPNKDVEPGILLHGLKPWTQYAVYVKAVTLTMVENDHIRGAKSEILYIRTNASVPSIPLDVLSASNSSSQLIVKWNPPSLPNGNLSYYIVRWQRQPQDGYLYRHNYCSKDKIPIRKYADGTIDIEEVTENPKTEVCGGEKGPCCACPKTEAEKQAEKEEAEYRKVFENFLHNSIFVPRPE
Insulin-like growth factor 1 receptor (Homo sapiens), sequence (P08069 741-1367 limits assumed): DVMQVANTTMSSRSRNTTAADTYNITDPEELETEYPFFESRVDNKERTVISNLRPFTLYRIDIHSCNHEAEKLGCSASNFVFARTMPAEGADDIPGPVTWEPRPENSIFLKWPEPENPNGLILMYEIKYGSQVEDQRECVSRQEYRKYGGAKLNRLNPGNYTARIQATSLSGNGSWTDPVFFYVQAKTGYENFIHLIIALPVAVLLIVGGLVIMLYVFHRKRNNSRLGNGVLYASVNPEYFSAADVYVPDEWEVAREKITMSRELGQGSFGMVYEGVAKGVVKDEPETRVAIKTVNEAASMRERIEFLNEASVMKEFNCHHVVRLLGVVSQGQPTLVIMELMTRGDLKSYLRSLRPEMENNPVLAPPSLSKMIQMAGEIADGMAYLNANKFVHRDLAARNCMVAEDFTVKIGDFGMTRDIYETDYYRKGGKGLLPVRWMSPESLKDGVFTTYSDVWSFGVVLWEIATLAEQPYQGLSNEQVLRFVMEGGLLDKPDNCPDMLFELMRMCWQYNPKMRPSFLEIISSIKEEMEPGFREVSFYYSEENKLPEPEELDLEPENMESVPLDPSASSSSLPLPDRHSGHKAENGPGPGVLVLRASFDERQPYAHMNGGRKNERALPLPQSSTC
The target is the same in test [5]. The following applies: at 1 µM.
Test [6] has as its target Insulin receptor (Homo sapiens) (UniProt P06213). As to conditions: at 0.1 µM.
Test [7] shares this target. The following applies: at 1 µM.
Test [8] has as its target Insulin receptor-related protein (Homo sapiens) (UniProt P14616). The following applies: at 0.1 µM.
Test [9] shares this target. The following applies: at 1 µM.
Test [10] addresses T1, Tyrosine-protein kinase ITK/TSK (Homo sapiens) (UniProt Q08881).
T1 sequence (whole entry): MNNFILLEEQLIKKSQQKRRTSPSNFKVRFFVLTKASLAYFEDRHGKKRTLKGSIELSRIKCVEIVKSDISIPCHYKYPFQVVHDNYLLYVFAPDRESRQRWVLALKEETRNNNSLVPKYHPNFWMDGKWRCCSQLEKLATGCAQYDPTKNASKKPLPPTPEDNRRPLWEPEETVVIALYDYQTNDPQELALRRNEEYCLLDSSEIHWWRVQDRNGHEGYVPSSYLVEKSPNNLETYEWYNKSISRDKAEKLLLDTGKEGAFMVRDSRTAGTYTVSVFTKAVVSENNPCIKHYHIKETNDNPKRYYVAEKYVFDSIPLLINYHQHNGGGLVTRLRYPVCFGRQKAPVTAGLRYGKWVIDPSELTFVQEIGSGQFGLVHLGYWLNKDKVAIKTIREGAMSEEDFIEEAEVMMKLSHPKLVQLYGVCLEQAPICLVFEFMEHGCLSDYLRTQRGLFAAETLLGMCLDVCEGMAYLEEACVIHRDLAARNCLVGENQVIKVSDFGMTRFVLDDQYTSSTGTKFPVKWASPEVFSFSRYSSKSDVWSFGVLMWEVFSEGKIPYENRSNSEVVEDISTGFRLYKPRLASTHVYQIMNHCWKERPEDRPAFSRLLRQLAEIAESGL
As to conditions: at 0.1 µM.

Values joined by “and” are separate entries in the source; they are usually repeats but may differ in a detail not shown here. Equal entries are not always repeated.

Tyrosine-protein kinase HCK (Homo sapiens), sequence (P08631 2-526 limits assumed): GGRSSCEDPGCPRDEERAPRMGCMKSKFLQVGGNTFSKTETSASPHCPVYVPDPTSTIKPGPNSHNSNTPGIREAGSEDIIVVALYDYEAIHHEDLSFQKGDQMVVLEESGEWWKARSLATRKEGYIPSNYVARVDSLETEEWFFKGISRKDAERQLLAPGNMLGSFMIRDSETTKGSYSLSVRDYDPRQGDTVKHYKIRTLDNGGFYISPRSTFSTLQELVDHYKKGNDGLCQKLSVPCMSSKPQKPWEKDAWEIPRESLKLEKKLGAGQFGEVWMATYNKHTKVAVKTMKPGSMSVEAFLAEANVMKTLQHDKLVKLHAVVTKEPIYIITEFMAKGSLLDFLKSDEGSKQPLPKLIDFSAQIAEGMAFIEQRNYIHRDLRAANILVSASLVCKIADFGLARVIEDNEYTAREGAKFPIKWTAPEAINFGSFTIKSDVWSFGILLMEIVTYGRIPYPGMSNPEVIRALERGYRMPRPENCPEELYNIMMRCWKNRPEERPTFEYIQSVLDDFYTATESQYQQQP
Tyrosine-protein kinase Fyn (Homo sapiens), sequence (P06241 2-537 limits assumed): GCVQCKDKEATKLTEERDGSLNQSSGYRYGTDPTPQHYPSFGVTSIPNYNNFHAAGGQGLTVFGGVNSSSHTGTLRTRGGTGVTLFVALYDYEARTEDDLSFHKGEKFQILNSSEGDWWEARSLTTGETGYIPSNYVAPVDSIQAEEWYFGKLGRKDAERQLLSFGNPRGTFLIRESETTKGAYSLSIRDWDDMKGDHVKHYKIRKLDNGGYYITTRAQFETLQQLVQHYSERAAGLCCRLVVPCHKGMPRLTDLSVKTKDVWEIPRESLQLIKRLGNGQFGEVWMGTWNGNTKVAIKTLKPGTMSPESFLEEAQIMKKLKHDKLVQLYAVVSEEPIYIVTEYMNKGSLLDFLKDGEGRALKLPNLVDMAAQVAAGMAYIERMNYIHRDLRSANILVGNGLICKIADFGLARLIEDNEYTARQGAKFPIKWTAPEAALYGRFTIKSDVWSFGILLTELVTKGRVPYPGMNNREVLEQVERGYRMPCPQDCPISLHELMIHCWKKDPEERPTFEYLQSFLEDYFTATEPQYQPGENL
Insulin receptor-related protein (Homo sapiens), sequence (P14616 27-742 limits assumed): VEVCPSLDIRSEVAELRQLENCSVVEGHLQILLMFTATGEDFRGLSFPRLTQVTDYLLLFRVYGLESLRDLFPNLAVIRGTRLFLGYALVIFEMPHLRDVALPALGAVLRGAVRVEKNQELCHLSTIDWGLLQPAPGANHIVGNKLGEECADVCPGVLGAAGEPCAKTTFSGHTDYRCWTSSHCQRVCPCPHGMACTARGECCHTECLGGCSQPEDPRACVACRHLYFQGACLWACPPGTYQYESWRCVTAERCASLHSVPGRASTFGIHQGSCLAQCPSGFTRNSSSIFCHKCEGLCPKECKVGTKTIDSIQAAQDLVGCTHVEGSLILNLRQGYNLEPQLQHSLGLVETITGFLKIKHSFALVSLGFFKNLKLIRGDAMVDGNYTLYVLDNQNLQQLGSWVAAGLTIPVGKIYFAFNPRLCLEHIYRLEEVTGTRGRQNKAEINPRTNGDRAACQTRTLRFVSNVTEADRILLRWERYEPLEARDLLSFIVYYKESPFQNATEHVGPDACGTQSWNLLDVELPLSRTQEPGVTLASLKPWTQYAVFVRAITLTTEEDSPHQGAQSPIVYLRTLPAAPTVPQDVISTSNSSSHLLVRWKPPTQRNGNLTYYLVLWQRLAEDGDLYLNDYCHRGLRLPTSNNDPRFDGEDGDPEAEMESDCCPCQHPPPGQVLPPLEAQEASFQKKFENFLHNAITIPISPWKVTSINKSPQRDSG
Insulin receptor-related protein (Homo sapiens), sequence (P14616 747-1297 limits assumed): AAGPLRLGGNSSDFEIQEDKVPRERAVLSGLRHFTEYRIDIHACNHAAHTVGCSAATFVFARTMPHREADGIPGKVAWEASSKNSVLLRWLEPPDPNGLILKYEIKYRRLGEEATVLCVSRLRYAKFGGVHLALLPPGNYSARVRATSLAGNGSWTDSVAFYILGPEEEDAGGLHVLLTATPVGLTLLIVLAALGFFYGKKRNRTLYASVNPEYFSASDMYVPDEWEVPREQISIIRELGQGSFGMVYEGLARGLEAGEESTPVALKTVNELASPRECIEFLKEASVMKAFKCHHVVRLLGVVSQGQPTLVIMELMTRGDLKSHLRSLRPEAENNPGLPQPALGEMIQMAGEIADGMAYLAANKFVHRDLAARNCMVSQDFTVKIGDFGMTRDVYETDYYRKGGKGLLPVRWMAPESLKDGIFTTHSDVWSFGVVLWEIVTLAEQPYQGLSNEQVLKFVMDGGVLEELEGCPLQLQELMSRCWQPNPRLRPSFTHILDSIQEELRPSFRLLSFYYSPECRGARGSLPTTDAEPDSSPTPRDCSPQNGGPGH
Insulin receptor (Homo sapiens), sequence (P06213 28-758 limits assumed): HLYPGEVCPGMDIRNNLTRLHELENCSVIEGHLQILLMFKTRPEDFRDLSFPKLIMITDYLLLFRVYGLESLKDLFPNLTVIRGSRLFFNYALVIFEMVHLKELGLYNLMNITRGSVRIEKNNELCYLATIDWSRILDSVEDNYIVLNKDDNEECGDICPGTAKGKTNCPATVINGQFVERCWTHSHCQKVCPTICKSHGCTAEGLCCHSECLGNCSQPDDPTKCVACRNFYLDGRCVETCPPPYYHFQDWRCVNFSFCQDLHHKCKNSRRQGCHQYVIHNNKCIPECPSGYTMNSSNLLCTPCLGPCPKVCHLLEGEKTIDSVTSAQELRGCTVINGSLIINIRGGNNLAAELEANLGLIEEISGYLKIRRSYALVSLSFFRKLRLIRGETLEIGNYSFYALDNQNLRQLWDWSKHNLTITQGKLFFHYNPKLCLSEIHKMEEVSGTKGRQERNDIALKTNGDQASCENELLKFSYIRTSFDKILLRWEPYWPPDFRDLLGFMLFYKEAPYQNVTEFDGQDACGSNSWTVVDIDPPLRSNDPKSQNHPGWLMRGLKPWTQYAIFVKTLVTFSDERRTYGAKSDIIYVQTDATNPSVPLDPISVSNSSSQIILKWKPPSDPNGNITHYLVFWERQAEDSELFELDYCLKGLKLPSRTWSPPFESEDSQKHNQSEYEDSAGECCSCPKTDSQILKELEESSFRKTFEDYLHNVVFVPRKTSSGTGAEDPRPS
Insulin receptor (Homo sapiens), sequence (P06213 763-1382 limits assumed): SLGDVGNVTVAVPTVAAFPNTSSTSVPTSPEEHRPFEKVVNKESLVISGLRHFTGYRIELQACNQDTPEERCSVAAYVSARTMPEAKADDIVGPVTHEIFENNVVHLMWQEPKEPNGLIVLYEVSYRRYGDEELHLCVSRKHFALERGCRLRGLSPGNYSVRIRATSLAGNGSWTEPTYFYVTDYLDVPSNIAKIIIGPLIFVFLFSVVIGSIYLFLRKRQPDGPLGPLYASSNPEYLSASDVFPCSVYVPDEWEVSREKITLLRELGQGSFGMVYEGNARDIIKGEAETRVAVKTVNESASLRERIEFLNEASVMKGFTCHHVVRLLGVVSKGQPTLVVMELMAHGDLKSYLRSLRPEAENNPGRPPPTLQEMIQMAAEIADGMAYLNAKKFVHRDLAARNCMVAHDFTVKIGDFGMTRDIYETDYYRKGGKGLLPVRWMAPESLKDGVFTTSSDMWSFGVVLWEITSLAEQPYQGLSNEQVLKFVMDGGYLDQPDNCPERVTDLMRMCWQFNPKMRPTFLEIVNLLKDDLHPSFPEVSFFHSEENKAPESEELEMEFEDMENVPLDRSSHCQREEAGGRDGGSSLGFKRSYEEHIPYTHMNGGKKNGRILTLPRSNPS

As a reminder, the inhibition is the change of the read-out against control, counted positive when it falls. In the case of `CCn1c(-c2nonc2N)nc2cncc(C(=O)NCCNC)c21`, the inhibition in test [1] came out at 2%; in test [2], 4.96%; in [3] it was 6.37%; in test [4], 1.12%; in [5], 5.76%; in test [6], 5.87%. Further, the inhibition was 15.3% in test [7], 3.26% in [8], 5.53% in test [9] and -0.27% in [10].
Regarding `Nc1ncnc2occ(-c3ccc(NC(=O)Nc4cc(C(F)(F)F)ccc4F)cc3)c12`, the inhibition in [1] is 24.3% and 15.7%; in [2], 9.61% and 2.25%; in [3], 46.5% and 31.6%; in [4] it was 11.3% and 1.32%; in test [5], 10.7% and 0.73%; in test [6], 2.86% and 1.65%. For the same compound, the inhibition in [7] is 13.2% and 8.78%; in [8], 1.56% and -3.07%; in test [9] it was 1.62% and -3%; in test [10], 2.22% and -1.63%.
For the compound `CN1CCC(C(=O)Nc2n[nH]c3nc(-c4ccc(O)cc4)c(Br)cc23)CC1`, the inhibition was 2.18% and 4.52% in test [1]; 3.06% and 2.78% in test [2]; 6.08% and 4.64% in [3]; -4.96% and 3.55% in test [4]; -5.49% and 3.41% in test [5]; 5.36% and 4.34% in test [6]. Moreover, the inhibition was 4.73% and 6.55% in test [7]; 2.54% and -0.17% in test [8]; 2.5% and 1.64% in [9]; -2.09% and 0.57% in test [10].
Regarding `O=C(O[C@H]1CN[C@H](C#Cc2cc3ncnc(Nc4ccc5c(ccn5Cc5cc(F)ccc5F)c4)c3s2)C1)N1CCOCC1`, the inhibition in test [1] stood at 0.77%; in test [2], 4.89%; in [3] it was 8.93%; in test [4], 2.56%; in test [5] it was 2.8%; in test [6], 6.64%. Moreover, the inhibition in test [7] stood at 2.68%; in test [8], 1.67%; in test [9] it was 2.01%; in test [10] it was 1.67%.
Take `Cc1cc(O)cc(C)c1/C=C/c1cncc(C(=O)OC(C)(C)C)c1`: the inhibition in [1] worked out at 39.1%; in test [2] it was 11.3%; in test [3] it was 51.5%; in test [4], 4.61%; in test [5] it was 2.33%; in test [6] it was 3.02%. In addition, the inhibition in test [7] stood at 4.74%; in test [8] it was 2.54%; in [9], 1.64%; in test [10] it was 1.16%.
With `COc1cccc(Nc2nccc(-c3cnn4ncccc34)n2)c1`, the inhibition is 16.2% in [1]; 7.25% in test [2]; 17.4% in [3]; 14.5% in test [4]; 52.4% in [5]; 10.9% in [6]. Also, the inhibition in test [7] is 54.2%; in test [8] it was 3.8%; in test [9] it was 15.4%; in test [10], 1.26%.
As for `CCCNc1cccc(-n2ncc3c(N/N=C/c4ccncc4)ncnc32)c1`, the inhibition was 52.8% in test [1]; 7.22% in [2]; 35.8% in test [3]; 0.75% in test [4]; -0.01% in test [5]; 1.6% in test [6]. The inhibition in test [7] came to 0.96%; in test [8] it was 0.19%; in [9], 1.63%; in test [10], 6.02%.
Consider `Cc1ccc(-c2cc3c(NC(=O)C4CC4)ncnc3o2)cc1`, for which the inhibition in test [1] amounted to 5.49%; in test [2], 7.39%; in [3], 21.8%; in test [4] it was 5.44%; in test [5], 5.98%; in test [6], 5.37%. Moreover, the inhibition in [7] worked out at 5.18%; in [8], 5.59%; in test [9], 2.34%; in test [10] it was 1.76%.
For the compound `N#Cc1ccc2c(-c3ccnc(NC4CC4)n3)c(-c3ccc(F)cc3)nn2c1`, the inhibition is 0.92% in [1]; 1.95% in [2]; 1.1% in [3]; 1.58% in [4]; -2.63% in test [5]; 0.02% in [6]. The inhibition in test [7] is -1.67%; in test [8] it was -0.15%; in [9] it was 0.6%; in test [10] it was 0.02%.
As for `COc1cc2c(cc1Nc1nc(Nc3cccc(F)c3C(N)=O)c3cc[nH]c3n1)N(C(=O)CN1CCN(C(C)C)CC1)CC2`, the inhibition in [1] amounted to 2.53%; in test [2], 1.66%; in test [3] it was 2.73%; in test [4] it was 57.8%; in test [5] it was 87.7%; in [6] it was 69.1%. Moreover, the inhibition in test [7] was found to be 88.2%; in test [8], 6.85%; in [9] it was 44.3%; in [10], 1.77%.
`CCS(=O)(=O)c1ccc(OC)c(Nc2ncc(-c3cccc(C(C)=O)c3)o2)c1`: the inhibition was 71.4% in test [1]; 11% in test [2]; 71.2% in [3]; 1.64% in [4]; 3.11% in test [5]; 2.36% in test [6]. Also, the inhibition in [7] is 2.68%; in test [8] it was 2.22%; in test [9], 3.18%; in test [10], 0.98%.
Regarding `CS(=O)(=O)Nc1ccc(-c2cc(-c3ccccc3)cc(C(N)=O)c2N)cc1`, the inhibition is -0.83% in test [1]; 2.58% in test [2]; 4.51% in [3]; 15.8% in test [4]; 8.99% in test [5]; 4.43% in [6]. Besides, the inhibition in test [7] was 3.29%; in test [8], -1.45%; in test [9], 0.85%; in test [10], 0.8%.
For `CN1CCN(Cc2ccc(-c3cc4ncnc(Nc5ccc(OCc6cccc(F)c6)c(Cl)c5)c4s3)o2)CC1`, the inhibition in test [1] is 9.29% and 9.99%; in [2], 3.14% and 4.38%; in test [3], 7.61% and 13.1%; in [4] it was -0.2% and 3.7%; in test [5], 1.01% and 6.72%; in [6], 2.51% and 7.21%. Moreover, the inhibition in test [7] was 3.07% and 7.9%; in [8], 1.81% and 2.44%; in test [9], 3.22% and 4.36%; in test [10] it was 1.02% and 2.31%.
For the compound `COC(=O)Nc1nc2cc(Oc3ccc(NC(=O)Nc4ccccc4)cc3)ccc2[nH]1`, the inhibition in test [1] is 4.68%; in [2] it was 2.26%; in test [3], 4.53%; in test [4], 0.4%; in test [5], -0.2%; in test [6], 3.75%. Moreover, the inhibition in [7] was 6.99%; in [8], 0.98%; in test [9], 1.1%; in [10], -0.1%.
Regarding `COc1ccc2ncn(-c3cc(O[C@H](C)c4ccccc4C(F)(F)F)c(C(N)=O)s3)c2c1`, the inhibition in test [1] is 5%; in test [2], 0.81%; in [3], 2.14%; in [4], -0.28%; in test [5], -0.09%; in test [6], 0.11%. For the same compound, the inhibition in test [7] was 1.34%; in [8], -2.16%; in test [9], -0.27%; in [10] it was 0.33%.
For `CC1=C(C(=O)Nc2ccc3[nH]nc(C)c3c2)C(c2ccc(C(F)(F)F)cc2)CC(=O)N1` (stereo not given), the inhibition stood at 2.72% in test [1]; 4.64% in test [2]; 9.34% in test [3]; 2.37% in test [4]; 3.78% in test [5]; 0.03% in test [6]. For the same compound, the inhibition turned out to be 1.72% in test [7], 2.64% in [8], 1.26% in test [9] and 1.81% in test [10].
